From the supplement of paper PMC8728848
The full list was thinned out, with the strongest signals kept by preference.

Columns and labels:
Assay in all cases: glycan array binding signal (z-score within array); higher = stronger binding
Settings in all cases: glycan notation: IUPAC condensed, linker removed
[1] = biological target: Neu5Ac(a2-3)Gal(b1-3)[Neu5Ac(a2-6)]GalNAc
Method in brief: (§1)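 Arrays were curated from the Consortium for Functional Glycomics database, 3228 in total, and kept only where the protein sequence was available. Binding is expressed as a within-array Z-score. This score was averaged across arrays of the same protein sequence at different concentrations or buffers and across linkers, and negative values can be read as non-binding.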

Neu5Ac(a2-3)Gal(b1-4)Glc = biological target: Neu5Ac(a2-3)Gal(b1-4)Glc
Method in brief: as §1

[2] = biological target: Neu5Ac(a2-3)Gal(b1-4)GlcNAc(b1-2)Man
Method in brief: as §1

[3] = biological target: Neu5Ac(a2-3)Gal(b1-4)GlcNAc(b1-3)Gal(b1-4)GlcNAc(b1-3)[Neu5Ac(a2-3)Gal(b1-4)GlcNAc(b1-3)Gal(b1-4)GlcNAc(b1-6)]GalNAc
Method in brief: as §1

[4] = biological target: Neu5Ac(a2-3)Gal(b1-4)GlcNAc(b1-3)GalNAc
Method in brief: as §1

[5] = biological target: Neu5Ac(a2-3)Gal(b1-4)[Fuc(a1-3)]GlcNAc(b1-6)[Gal(b1-3)]GalNAc
Method in brief: as §1

[6] = biological target: Neu5Ac(a2-6)Gal(b1-4)GlcNAc
Method in brief: as §1

[7] = biological target: Neu5Ac(a2-6)Gal(b1-4)GlcNAc(b1-3)GalNAc
Method in brief: as §1

[8] = biological target: Neu5Ac(a2-6)GalNAc(b1-4)GlcNAc
Method in brief: as §1

[9] = biological target: Neu5Ac(a2-6)GlcNAc(b1-4)GlcNAc(b1-4)GlcNAc
Method in brief: as §1

B1: BC2LB (Burholderia cenocepacia), B4EH85_BURCJ (protein)
chain: MGSSHHHHHHSSGENLYFQGHMSQPFTHDDLYALLQLAGNDATAVQANGDQAVLDRMRQFMTAQLVEKLPQYDVFVDIATIPYSFDVGSWQNKVKTDAAGEVVACTVTWAGAPGVLPGAAAKFGVGAVVNYFSKATPH
glycan array binding signal (z-score) [1]: 2.87
glycan array binding signal (z-score) (Neu5Ac(a2-3)Gal(b1-4)Glc): 5.24
glycan array binding signal (z-score) [2]: 2.39
glycan array binding signal (z-score) [3]: -0.203
glycan array binding signal (z-score) [4]: -0.104
glycan array binding signal (z-score) [5]: -0.247
glycan array binding signal (z-score) [6]: -0.206
glycan array binding signal (z-score) [7]: 10.1
glycan array binding signal (z-score) [8]: -0.418
glycan array binding signal (z-score) [9]: -0.338
